Hits are enriched below; roughly 9.9% of the tested compounds scored in any of these assays.
SW480 rereplic = A quantitative high throughput screen for small molecules that induce DNA re-replication in SW480 colon adenocarcinoma cells; SW480 DNA re-replication, Hoechst DNA content imaging, 48 h; Potency, µM (titrated, usually from 46.1 µM), for the others: at the highest dose re-replication activation, actives largely listed as activators; 1.8% of 340,000 active; AID 624297, 2012; note: potency is the fitted concentration of half-maximal effect; % of control where 0% means no effect; nearly all actives have a fitted effect of over 55% in size
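DNA re-replication was detected as more nuclei of elevated Hoechst intensity after 48 hr exposure to compound (23 nL pinned per well of 250 cells).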
KB-V1 MDR tox = qHTS assay for MDR1-selective chemotherapeutics: Primary screen using the drug-selected MDR subline cells KB-V1; KB-V1 MDR cells viability, CellTiter-Glo, 72 h; Potency, µM (top dose mostly 46.1 µM), actives largely listed as cytotoxic; 3.4% of 400,000 active; AID 1347076, 2019; note: potency is the fitted concentration of half-maximal effect; % is set by controls: 0 for no effect and ±100 for the full control effect; nearly all actives have a fitted effect of over 60% in size
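KB-V1, DMEM (no phenol red) + 10% FBS; cpd pin-transferred, titration series; 72 h, 37 degrees C; CellTiter-Glo, luminescence. Data normalized, curve-fit.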
MCF10A rerep = A quantitative high throughput screen for small molecules that induce DNA re-replication in MCF 10a normal breast cells; MCF 10A DNA re-replication, Hoechst nuclear intensity, 48 h; Potency, µM (top dose mostly 46.1 µM), for the others: at the highest dose activity, positive = re-replication, usual class: activators; 2.9% of 350,000 active; AID 624296, 2012; note: potency is the fitted concentration of half-maximal effect; % of control where 0% means no effect; nearly all actives have a fitted effect of over 50% in size
IL1B secr inh = qHTS for Inhibitors of Inflammasome Signaling: IL-1-beta AlphaLISA Primary Screen; THP-1 LPS/ATP IL-1B secretion, AlphaLISA, 16 h; active compounds read low; activity change, % at 57.5 µM; 4.7% of 360,000 active; AID 743279, 2014; in the data active = activity change below about -50%; inconclusive = mostly about -30% to -49%; note: % is set by controls: 0 for no effect and ±100 for the full control effect
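Secreted IL-1B measured by AlphaLISA bead assay after 16 h compound exposure of THP-1 cells; compounds (final up to 57.5 uM) added 1 h before LPS (250 ng/mL) and ATP (1.25 mM) stimulation; lower signal means less secretion.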
KB-3-1 cytotox = qHTS assay for MDR1-selective chemotherapeutics: Primary screen using the parental adenocarcinoma cell KB-3-1; KB-3-1 viability, CellTiter-Glo ATP luminescence, 72 h; Potency, µM (top dose mostly 46.1 µM), usual class: cytotoxic; 1.4% of 400,000 active; AID 1347075, 2019; note: potency is the fitted concentration of half-maximal effect; % is set by controls: 0 for no effect and ±100 for the full control effect; nearly all actives have a fitted effect of over 60% in size
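Parental KB-3-1 adenocarcinoma cells in phenol-red-free DMEM with 10% FBS were pin-treated with compounds at several concentrations, incubated 72 h at 37 °C, and viability read by CellTiter-Glo luminescence; concentration-effect curves were fitted after normalization.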
* = called active by the depositor; i = inactive; ? = inconclusive; . = not tested or not shown. Unless noted, calls come from the whole dose curve; as a rule, active = well fitted curve in the direction sought with a large enough effect; inconclusive = small, poorly fitted or top-dose-only effect, or another doubt; inactive = no such curve, though single readings can be large; an effect the other way counts as inactive or inconclusive.

SMILES	SW480 rereplic	KB-V1 MDR tox	MCF10A rerep	IL1B secr inh	KB-3-1 cytotox
CC(=O)Nc1ccc(S(=O)(=O)N2CCC(c3nc4c(nnn4Cc4ccccc4Cl)c(=O)[nH]3)CC2)cc1	-4%	i	11%	-51*	i
O=C(O)CCCNS(=O)(=O)c1ccc2ccccc2c1	-2%	i	-2%	14	i
COc1cc(N=C2C(=O)N3c4c(cccc42)C(C)=CC3(C)C)cc(OC)c1	21µM*	?	16%	-14	i
CC(C)NC(=O)c1sc2nc(-c3cccs3)cc(-c3cccs3)c2c1N	?	i	3.7µM*	-18	i
Cc1c(C(=O)N/N=C/c2ccc(N(C)C)cc2)[nH]c2ccc(Cl)cc12	?	5.8µM*	15%	52	5.8µM*
CC(C)c1ccc(-c2noc(C3CCCN(C(=O)c4ccc(F)cc4F)C3)n2)cc1 (stereo not drawn)	?	?	12µM*	?	?
CC(=O)Oc1ccc2c(c1)OC(c1ccccc1)CC21CC(C)(C)NC(=S)N1 (stereo not drawn)	0%	?	22%	2	i
Cc1ccc(NC(=O)COC(=O)/C(=C/c2cccs2)c2cccs2)cc1S(=O)(=O)N(C)C	0%	i	?	-4	i
CO/N=C/c1ccc(N2CCN(C(=O)c3ccc(Cl)cc3Cl)CC2)c([N+](=O)[O-])c1	15%	2.6µM*	11%	-62*	13µM*
Cc1ccc(C)c(N2CCN(C(=O)CCS(=O)(=O)c3cc(Br)cc4c3N(C(=O)C3CC3)CC4)CC2)c1	.	i	.	.	i
O=C(COc1ccccc1)NCC(=O)Nc1cccc(S(=O)(=O)NC2=NCCC2)c1	-7%	i	1%	117	i
COc1ccc(Br)cc1C(=O)Nc1ccc(NC(=O)c2ccco2)cc1	-4%	i	?	-1	i
COc1cccc(NC(=O)c2csc3c2CCCCC3)c1	.	i	.	.	i
Cc1ccc(S(=O)(=O)N(C)C[C@@H]2Oc3ccc(NC(=O)CCC(F)(F)F)cc3CC(=O)N([C@@H](C)CO)C[C@@H]2C)cc1	3.7µM*	i	3.7µM*	46	?
COc1ccccc1C(=O)Nc1nnc(SCC(=O)NCc2ccco2)s1	21µM*	i	0%	-22	i
COc1ccc(S(=O)(=O)N2CCCCC2c2cc(C(=O)N3CCOCC3)no2)cc1 (stereo not drawn)	.	i	.	18	i
CCOC(=O)CC/C(=N\NC(N)=O)c1ccc(OC)c(Cl)c1	-4%	8.2µM*	-2%	0	i
O=C(NC(c1ccccc1)c1ccsc1)C1CCN(Cc2ccccc2)CC1 (stereo not drawn)	.	i	.	49	i
CCOC(=O)c1c(C)n(C)c2cc(-c3ccc(F)cc3)c(O)cc12	-2%	i	9%	15	i
CCN1CCc2c(sc(NC(=O)c3ccc(S(=O)(=O)N(C)C4CCCCC4)cc3)c2C(N)=O)C1	.	i	.	.	i
CSC1=C(C#N)C(c2ccccc2Cl)C(C(C)=O)=C(C)N1 (stereo not drawn)	-5%	i	-11%	-1	i
Cc1ccccc1CSCC(=O)Nc1ccccc1-c1ccccc1	?	23µM*	17%	0	i
O=C(c1ccc(F)cc1)N1CCC2(CC1)NCCc1[nH]cnc12	?	i	-7%	10	?
O=C(Nc1nc2c(Br)cc(Br)cc2c(=O)s1)C1CCC1	-4%	i	5.2µM*	-21	i
FC(F)(F)COc1nc(OCC(F)(F)F)nc(N2CCN(c3ccccc3)CC2)n1	-5%	i	?	-54*	i
SMILES	SW480 rereplic	KB-V1 MDR tox	MCF10A rerep	IL1B secr inh	KB-3-1 cytotox
CCOC(=O)c1sc2cccc(F)c2c1S(=O)(=O)Nc1ccccc1F	.	i	.	.	i
Cc1ccc2sc(-c3ccc(NC(=O)/C=C\C(=O)O)cc3)nc2c1	?	i	23µM*	?	i
CCCCC[n+]1cccc2c3ccccc3ccc21	-5%	i	8%	-77*	?
CCCCN(CCCC)S(=O)(=O)c1ccc(NC(=O)Cc2cccs2)cc1	-2%	5.2µM*	24%	-16	i
Cc1ccc(S(=O)(=O)N(CC(=O)NCc2ccco2)Cc2ccccc2F)cc1	-26%	8.2µM*	-1%	-20	i
CCCn1c(=S)[nH]c2cc(C(=O)NCc3ccccc3OC)ccc2c1=O	.	i	.	21	i
CCN(CC)C(=O)Cn1c(=O)c2ccccc2n2c(=S)sc(-c3cccc(C)c3)c12	-95%	2.9µM*	1%	0	i
CC1(C)CC(=O)C2=C(C1)NC(=O)CC2	.	i	.	-2	i
O=C(CN1CCOCC1)Nc1ccc(Br)cn1	21µM*	i	?	9	i
O=C(Nc1ccccn1)c1ccc([N+](=O)[O-])o1	?	?	9.2µM*	-92*	?
O=C(CCc1ccccc1)NC(=S)Nc1ccc(S(=O)(=O)N2CCOCC2)cc1	64%	4.6µM*	?	2	?
COc1ccc(C(C#N)N2N=C(C)CC2c2ccccc2)cc1 (stereo not drawn)	-7%	i	4%	10	i
CCCCNC(=O)C1(C)CCCCN1C(=O)c1ccc(OC)c(C(F)(F)F)c1 (stereo not drawn)	.	i	.	31	i
CC(/C=N/NC(=O)CSc1nc2ccccc2n1C)=C\c1ccco1	?	?	21µM*	-14	i
COc1ccc(NN=Nc2ccc([N+](=O)[O-])cc2)cc1	-2%	i	0%	-18	i
CN(C)CCNC(=O)c1coc(=O)c(Br)c1	2%	i	22%	-10	i
CC(=O)Nc1ccc(-c2ccnc3c2CC(C(=O)NCc2ccccc2)O3)cc1 (stereo not drawn)	.	1.3µM*	.	60	0.065µM*
CCC(C)NCCOCCOc1ccc(Cl)c2ccccc12 (stereo not drawn)	?	?	?	-104*	?
O=c1[nH]c(=S)[nH]c2c1C(c1ccc(Cl)cc1)OC(CCc1ccccc1)C2 (stereo not drawn)	.	i	.	11	i
C=CCn1c(SCc2c(C)noc2C)nc2sc3c(c2c1=O)CCCCC3	13%	?	?	-8	i
COc1cc(OC)c(OC)cc1/C=C/c1ccnc2ccccc12	?	?	?	-14	?
Cc1nn(C)c2ncc(C(=O)c3cc(F)ccc3O)cc12	3%	i	-5%	-17	i
COC(=O)c1c(NC(=O)c2ccc(S(=O)(=O)N3CC(C)OC(C)C3)cc2)sc2c1CCN(C)C2 (stereo not drawn)	.	i	.	17	i
COc1cc(NC(=S)Nc2ccc(S(=O)(=O)N3CCOCC3)cc2)cc(OC)c1OC	0%	i	1%	5	i

Screening data (PubChem)
